25 compounds from PubChem BioAssay (EPA / NIEHS) can be followed below.

The term AC50 denotes the concentration at which the activity in the assay is half-maximal.

The structures appear in SMILES notation. Values joined by “and” are separate entries in the source; they are usually repeats but may differ in a detail not shown here. Identical values can stand only once. Records with an inconclusive call do not appear. Active and inactive are the calls of the source. Rule for the calls: active = hit-call score of the fitted dose curve at least 0.9, where 1 is the maximum; inconclusive = response in the unintended direction; inactive = score below 0.9.

This test deals with Cellular tumor antigen p53 (Homo sapiens) (UniProt P04637). Kind of test: TOX21_p53_BLA_p4_ratio: Tox21 HCT-116 p53 Agonism Beta-lactamase Assay, Ratio, Phase 4 (AID 2283601). The method, boiled down: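 HCT116 cells carrying an inducible beta-lactamase reporter were plated at 4000 cells/well, rested 5 h, then exposed to compounds in DMSO (217-fold dilution) for 16 h at 37C. CCF4-AM substrate was loaded 2 h at room temperature; 460/530 nm emission ratio scored gain-of-signal versus DMSO.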
Sequence of Cellular tumor antigen p53 (Homo sapiens) (P04637 whole entry, looked up): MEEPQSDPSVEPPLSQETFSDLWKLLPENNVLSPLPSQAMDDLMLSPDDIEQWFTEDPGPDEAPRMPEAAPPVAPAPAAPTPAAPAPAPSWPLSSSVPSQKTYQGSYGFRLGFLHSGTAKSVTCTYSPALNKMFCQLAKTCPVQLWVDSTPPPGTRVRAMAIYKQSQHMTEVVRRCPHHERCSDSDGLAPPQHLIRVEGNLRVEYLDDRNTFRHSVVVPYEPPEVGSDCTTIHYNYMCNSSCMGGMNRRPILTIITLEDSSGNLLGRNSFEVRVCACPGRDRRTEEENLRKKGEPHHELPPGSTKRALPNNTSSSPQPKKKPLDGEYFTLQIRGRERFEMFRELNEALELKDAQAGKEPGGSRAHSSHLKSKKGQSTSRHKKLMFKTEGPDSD
As for `CCCCCCOC(=O)C(C)CC` (stereo not given), the result was inactive.
As for `SCCc1cnccn1`, the AC50 is 60.3 µM (active).
As for `CNC(=S)N(C)C`, the outcome was inactive.
As for `C=C(C)c1cccc(C(C)(C)N=C=O)c1`, the result was inactive.
The same measure, in the same setting: then `CCCCCCCCCCOC(C)=O`, with “inactive”; and `OC1OCCOC1O` (stereo not given), with “inactive”.
With `c1ccc2c(c1)ccc1cc3c(ccc4ccccc43)cc12`, the result was inactive.
In the case of `CC(C)=CCCC(C)C=O` (stereo not given), the outcome was inactive.
Turning to `CCCCCCC(O)CO` (stereo not given), the outcome was inactive.
Take `O=Cc1ccc(CO)o1`: the result was inactive.
Turning to `C=CCOc1c(Br)cc(Br)cc1Br`, the result was inactive.
As for `COC(=O)/C=C\C(=O)O`, the outcome was inactive.
Regarding `CCC(C)OC(=O)c1ccc(O)cc1` (stereo not given), the result was inactive.
Still for that read-out and setting: then `O=C1CCCC(=O)O1`, with “inactive”; and `CC(=O)OCC(C)OC(C)=O` (stereo not given), with “inactive”.
Same read-out and setting: then `O=C(O)CCCCCCCCCC(=O)O`, with “inactive”; and `CC1=Nc2ccc3ccccc3c2C1(C)C`, with “inactive”.
For the compound `O=C(Nc1cccc(C(F)(F)F)c1)c1cc(Br)cc(Br)c1O`, the half-maximal activity concentration (AC50) was 3.52 µM (active) and 8.65 µM (active).
As for `O=C(O)c1cc(Cl)cc([N+](=O)[O-])c1Cl`, the outcome was inactive.
For the compound `CCCOC(=O)CCCCC(=O)OCCC`, the result was inactive.
The same measure, in the same setting: the value for `O=C(c1ccccc1)c1ccc(O)c(O)c1O` was “inactive”; that for `Cc1cccc(OCCOc2cccc(C)c2)c1` was “inactive”; that for `Cc1cc(C)c(C)c(O)c1` was “inactive”.
Regarding `C=CC(=O)OCCC(=O)O`, the outcome was inactive.
Same read-out and setting: the value for `NCCCN1CCN(CCCN)CC1` was “inactive”.
